High-throughput results from PubChem BioAssay.
Shown are actives, neighbours in structure and some others; about 4.1% of the full set was active somewhere.
DAX1 inh-1 – inhibits human nuclear receptor DAX1 | HEK293 Gal4-DAX1 luciferase reporter, luminescence | inhibition, % at 6.75 µM | 340,000 compounds, 0.99% hits;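 active = inhibition above the mean over all tested compounds plus 3 SD, cut at about 4.2% in these data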;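 note: 0% = DAX1-transfected cells with DMSO and 100% = empty-vector control cells with DMSO; inhibition shows as a rise in luminescence from relieved DAX1 repression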
Target sequence (P51843 207-470 limits assumed): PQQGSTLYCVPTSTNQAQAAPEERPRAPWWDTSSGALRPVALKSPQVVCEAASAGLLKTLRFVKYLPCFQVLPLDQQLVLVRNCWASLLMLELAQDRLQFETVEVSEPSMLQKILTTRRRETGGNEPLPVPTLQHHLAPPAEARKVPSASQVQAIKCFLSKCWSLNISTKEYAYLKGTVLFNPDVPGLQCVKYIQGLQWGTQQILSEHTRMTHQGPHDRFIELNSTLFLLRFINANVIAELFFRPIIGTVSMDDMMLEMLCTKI
ssDAF12 agonist – activators of S. stercoralis DAF-12 nuclear receptor. HEK293 ssDAF-12/GRIP1 lit1-tk-luc reporter, luminescence; % of 3 µM dafachronic acid response. activation, % at 6.8 µM. 370,000 compounds, 1% hits. AID 652126;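 active = activation above the mean over all tested compounds plus 3 SD, cut at about 0.9% in these data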;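 note: 0% = DMSO-only wells and 100% = 3 µM delta7-dafachronic acid wells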
hcDAF12 agonist – activators of H. contortus DAF-12 nuclear receptor | activation, % at 6.8 µM | HEK293 hcDAF-12 lit1-tk-luc reporter, luminescence; 0% DMSO, 100% Δ7-dafachronic acid | 370,000 compounds, 1.4% hits | AID 652067;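 active = activation above the mean of all tested compounds plus 3 SD, cut at about 5.5% in these data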;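 note: 100% = response to 3 µM Δ7-dafachronic acid high control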
hgDAF-12 ag – hgDAF-12 agonism, primary luciferase screen; HEK293 GAL4-hgDAF12 UAS-luciferase reporter, agonist luminescence; normalized to butyrate control; activation, % at 6.8 µM; 370,000 compounds, 1.8% hits;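 active = activation above a cutoff set at the mean of all screened compounds plus 3 SD, cut at about 10% in these data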;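 note: 0% = DMSO wells and 100% = sodium butyrate wells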
DAX1 inh-2 – blocks DAX1 repression of SF-1 activated StAR promoter. AID 652010. 370,000 compounds, 1.1% hits. inhibition, % at 6.8 µM. HEK293T StAR-luciferase reporter, SF-1/DAX-1 repression relief;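 active = inhibition above the mean over all tested compounds plus 3 SD, cut at about 3.6% in these data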;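 note: 0% = DAX-1 cells with DMSO and 100% = cells lacking DAX-1 with DMSO; higher inhibition means more luminescence from relief of DAX-1 repression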
LXR ag – LXR-beta agonism as hcDAF-12 counter-screen | shares compounds with hcDAF12 agonist | HEK293 Gal4-LXR tk-luc reporter, luminescence, 24 h; normalized: DMSO 0%, positive control 100% | activation, % at 6.8 µM | 3,400 tested, under 10 active;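 active = mean percent activation of the reporter above a cutoff set as the average over tested compounds plus their standard deviation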
hcDAF12 ag – hcDAF-12 agonism, confirmation assay; shares compounds with hcDAF12 agonist; HEK293 hcDAF-12 lit1-tk-luc reporter, luminescence; % of Δ7-dafachronic acid response; activation, % at 6.8 µM; 3,400 compounds, 61% hits; AID 743032;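 active = mean activation across triplicate tests above the threshold derived from the earlier primary screen, cut at about 5.5% in these data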;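 note: 0% = DMSO only wells and 100% = 3 µM Δ7-dafachronic acid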
Numbers without * were called inactive; · = no result given.

SMILES | DAX1 inh-1 | ssDAF12 agonist | hcDAF12 agonist | hgDAF-12 ag | DAX1 inh-2 | LXR ag | hcDAF12 ag
CN1CCN(C(=S)c2ccc([N+](=O)[O-])cc2)CC1 | 0 | -1 | -2 | 3 | 0 | · | ·
Cc1ccc2nc(-c3ccc(NC(=O)CN4CCN(c5ccccn5)CC4)cc3)sc2c1 | · | -2 | 0 | 3 | 0 | · | ·
O=C(Nc1nc2ccccc2[nH]1)Nc1ccccc1F | 2 | 4.8* | 24* | 22* | 3 | 2 | 20*
CCCCN(C)c1c(C)nc2ccc(C(=O)Nc3cc(-c4ccccc4)ccc3OC)cn12 | · | -1 | -3 | -1 | -1 | · | ·
Cc1cc(O)c(C=Nc2ccc(Cl)cn2)c(=O)o1 | 0 | -2 | 0 | -1 | 0 | · | ·
COc1ccc(C2=Nc3cccc4cccc(c34)N2)cc1 | 0 | 0 | 3 | 4 | 1 | · | ·
CN(C)S(=O)(=O)c1ccc(Cl)c(-c2nnc3n2CCCCC3)c1 | 1 | 0 | 7.8* | 0 | 1 | 0 | 3
COCCNC(=S)N(C)[C@H]1C[C@H]2c3[nH]c4c(-c5ccccc5)cccc4c3CCN2C(=O)[C@H]1[C@H](C)O | · | -1 | 1 | 0 | 0 | · | ·
S=C1NC2(CCCC2)Nc2ccccc21 | 2 | 0 | 6.7* | 3 | 0 | 0 | 5
NC(Cc1c[nH]c2ccccc12)C(=O)Nc1ccccc1 (configuration not stated) | 3 | 0 | 0 | 2 | 1 | · | ·
O=C(Cc1nnc(NC(=O)c2ccccc2)s1)N/N=C/c1ccco1 | -1 | 1.3* | 7.5* | 2 | 1 | 0 | 0
CCOC(=O)c1sc(NC(=O)c2cccs2)nc1C | 2 | 1.9* | 11* | 6 | 1 | 1 | 6.3*
COc1ccccc1-c1nnc(SCc2nc3ccccc3s2)n1C | 2 | 1 | 8.6* | 1 | 0 | 0 | 3
O=S1(=O)C=CCN1Cc1cn(Cc2ccccc2)nn1 | · | -2 | 1 | 3 | 1 | · | ·
O=[N+]([O-])c1ccc(Cl)c(S(=O)(=O)Nc2ccc3cn[nH]c3c2)c1 | -1 | -1 | 1 | -1 | -1 | · | ·
Cn1c(=NN=Cc2ccccc2OCCO)sc2ccccc21 | 2 | 1.7* | 7.8* | 9 | 3 | 0 | 7.9*
Cn1cccc1/C=C1\CCc2ccccc2C1=O | -4 | 0 | 10* | 10 | 3 | 1 | 11*
Cc1cccc(NC(=S)Nc2cccc3ccccc23)c1 | 1 | 1.4* | 7.2* | 5 | -1 | 0 | 11*
COc1ccccc1-n1cc2ccc([N+](=O)[O-])cc2n1 | 1 | 0 | 8.6* | 10 | 0 | 1 | 6.6*
O=C(O)c1cccc(N/N=C/c2sc(N3CCOCC3)nc2-c2ccccc2)c1 | 0 | -1 | 7.5* | 9 | 1 | 0 | 3
CC(CCOC1=NS(=O)(=O)c2ccccc21)NC(=O)C(=O)Nc1ccccc1 (configuration not stated) | 3 | 0 | 0 | 5 | 0 | · | ·
O=C(Nc1cccc(F)c1)Nc1ccc(Cl)cn1 | -1 | -1 | 3 | 4 | 1 | · | ·
O=C1Cc2ccccc2C(=O)N1CCc1ccccc1 | 4.7* | 0 | 6.9* | 6 | 0 | 0 | 4
Clc1ccc(-c2ccnc3nc(N4CCOCC4)nn23)c(Cl)c1 | 2 | -2 | -1 | 2 | 0 | · | ·
Cc1nc(NC(=O)c2cccnc2Cl)sc1C | 3 | 1 | 8.5* | 9 | 1 | 1 | 5
SMILES | DAX1 inh-1 | ssDAF12 agonist | hcDAF12 agonist | hgDAF-12 ag | DAX1 inh-2 | LXR ag | hcDAF12 ag
c1ccc2[nH]c(-c3ccc4c(c3)OCO4)nc2c1 | · | 0 | 9.9* | 12* | 2 | 1 | 5
O=c1c(=NNc2ccccc2Cl)c(=O)c2ccccc12 | 3 | 0 | 7.9* | 4 | 0 | 2 | 24*
N#Cc1ccc(N2C(=O)[C@@H]3C(C(=O)c4cnccn4)=NN[C@@H]3C2=O)cc1 | · | -1 | -1 | 2 | 0 | · | ·
CCCCn1cnc2c(oc3nc4c(cc32)CCCC4)c1=O | 0 | 0 | 8.3* | 11* | 3 | 1 | 4
COc1ccc(Cl)cc1C(=O)Nc1ccc2c(c1)OCCO2 | 8.4* | 3.0* | 8.6* | 10 | 2 | 1 | 12*
COc1cc2c(cc1NC(=O)Nc1ccc(C)cc1)oc1ccccc12 | -1 | -1 | 8.5* | 7 | 0 | 0 | 1
O=C(Nc1ccc(Cl)cc1Cl)c1ccc2ncsc2c1 | 3 | 0 | 2 | 8 | 2 | · | ·
N/C(=N\OC(=O)Cc1ccccc1[N+](=O)[O-])c1ccncc1 | 1 | -1 | -3 | 4 | -1 | · | ·
COc1ccc(NC(=O)c2ccc3ccccc3n2)cc1S(=O)(=O)N1CCCCC1 | 1 | 0 | 8.9* | 5 | 2 | 0 | 4
CC(=O)c1sc(N/N=C/c2cccc(O)c2)nc1C | 0 | 0 | 7.1* | 12* | 0 | 1 | 5
COC(=O)C/C=C/[C@@H](C)[C@H](NC(=O)OCC(Cl)(Cl)Cl)c1ccc(-c2ccccc2)cc1 | · | -2 | -2 | 1 | -1 | · | ·
Cc1cc(=O)oc2cc(NC(=O)c3ccccc3OC(F)F)ccc12 | 0 | 1.6* | 7.3* | 10 | 2 | 0 | 9.6*
Cc1ccc(NC2=C(Cl)C(=O)c3ccccc3C2=O)cc1 | 0 | 1.3* | 7.4* | 9 | 2 | 0 | 5.9*
CCc1ccc(-c2cn3nc(C)c(C)nc3n2)cc1 | -3 | -2 | -1 | -8 | -2 | · | ·
CCOc1ccc(-n2c(SCC(=O)Nc3ccc(Oc4ccccc4)cc3)nnc2-c2ccncc2)cc1 | · | 0 | -1 | -3 | 0 | · | ·
COc1cccc(NC(=O)Cc2ccccc2)c1 | 2 | 0 | 4 | 8 | 1 | · | ·
COc1ccc(NC(=O)NC2(C(=O)N3CCCC(C)C3)CCCCC2)cc1 (configuration not stated) | 0 | 0 | 0 | 2 | 0 | · | ·
COc1cccc(CNC(=O)C2CCN(c3nc(OC)nc(OC)n3)CC2)c1 | · | -1 | -3 | 1 | -1 | · | ·
OCCCNc1c2ccccc2nc2ccccc12 | 0 | 2.3* | 20* | 7 | 0 | 2 | 29*
O=C(O)c1ccc(N/N=C/c2cccc3cccnc23)cc1 | 1 | 2.0* | 8.1* | 13* | 3 | 1 | 7.9*
